Screens as filed in PubChem BioAssay.
The full list was thinned out, with hits kept by preference.
RORg inh: inhibitors of mouse ROR gamma transcriptional activity; P51450; Drosophila S2 Gal4-RORgamma UAS-luciferase reporter, 20 h; Potency, µM (doses to about 53.6 µM), without a hit: top-dose activity change, negative = inhibition, most hits filed as inhibitors; 310,000 tested, 5.4% active; AID 2551; also: potency is read from the fitted curve at half-maximal effect; % is scaled to controls: 0 for no effect and ±100 for the full control effect; nearly all actives have a fitted effect of over 60% in size
Target sequence (P51450 whole entry, looked up, the tested form may be a part): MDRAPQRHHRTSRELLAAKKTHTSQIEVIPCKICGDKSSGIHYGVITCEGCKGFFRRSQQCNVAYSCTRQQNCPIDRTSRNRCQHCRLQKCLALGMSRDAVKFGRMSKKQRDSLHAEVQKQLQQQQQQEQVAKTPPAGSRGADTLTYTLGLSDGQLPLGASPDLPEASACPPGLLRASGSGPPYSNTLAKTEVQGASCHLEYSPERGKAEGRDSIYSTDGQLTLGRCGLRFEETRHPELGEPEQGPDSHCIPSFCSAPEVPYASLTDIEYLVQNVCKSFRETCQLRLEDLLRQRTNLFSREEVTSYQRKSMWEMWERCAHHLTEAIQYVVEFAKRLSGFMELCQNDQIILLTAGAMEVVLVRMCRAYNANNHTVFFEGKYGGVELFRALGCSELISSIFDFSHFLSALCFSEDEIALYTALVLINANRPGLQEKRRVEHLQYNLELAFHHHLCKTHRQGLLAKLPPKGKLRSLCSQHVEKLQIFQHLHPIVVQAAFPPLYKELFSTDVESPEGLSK
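Luminescence from a UAS-regulated Photinus luciferase reporter in stably transfected Drosophila Schneider cells is measured; decreased signal marks ROR gamma inhibition. Fusion expression is induced by 700 uM copper sulfate for 20 hr.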
Giardia kill: kills Giardia lamblia; Giardia lamblia trophozoite viability; activity change, % at 7.66 µM, hits read low; 340,000 tested, 0.15% active; in the data active = activity change below about -80%; inconclusive = between about -30% and that limit;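 also: parasites exposed to compound for two days anaerobically before the ATP read; % is scaled to controls: 0 for no effect and ±100 for the full control effect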
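Media and compound were dispensed first, then trophozoites at 100 cells/well; plates sat 48 hrs at 37 deg C without oxygen before ATP luminescence reagent was added and read after 15-30 min at room temperature.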
ERG Ets-DNA blk: blocks human ERG Ets domain binding to DNA; fluorescence polarization, His-ERG Ets domain / labelled DNA; 370,000 tested, 0.028% active; P11308; Potency, µM (top dose mostly 76.9 µM), inactives show top-dose FP activity, negative = inhibition, usual class: inhibitors; active = well fitted inhibition curve with a large enough effect in the polarisation, with a control signal flat; inconclusive = small, poorly fitted or top-dose-only effect, or effect the other way, or a change in a side signal; inactive = no such curve, though single readings can be large or run the other way; the % refers to the polarisation;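 also: polarization taken with two DNA probes labelled with fluorescein and Texas red; potency is read from the fitted curve at half-maximal effect; % of control where 0% means no effect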
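His-tagged ERG Ets domain (1 uM in the protein solution; 300mM KCl, 50mM Tris-HCl, 1mM EDTA, 1mM DTT, pH 7.5) received compound, then a probe mix of 5 nM fluorescein-DNA and 100nM Texas-615-DNA. Fluorescence polarization was read for both dyes.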
a7 integrin act: integrin-mediated muscular dystrophy alleviation activation; Potency, µM (highest dose often 38.3 µM), without a hit: top-dose activation, most hits filed as activators; 350,000 tested, 0.064% active; alpha7betagal myoblasts, beta-gal FDG fluorescence, 48 h; AID 624291;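 also: potency is read from the fitted curve at half-maximal effect; 100% = response of the positive control SU9516; nearly all actives have a fitted effect of over 60% in size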
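Alpha7betagal+/- myoblasts (passage 13) were plated 16-24 hr, then exposed to compounds (1:260 dilution of DMSO stock) for 48 hours at 37C. After MPER lysis, β-galactosidase reporter activity was read as FDG fluorescence (ex 480/em 540) after 30 minutes.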
VP16 counter: Gal4-VP16 reporter inhibition counter-screen; 310,000 tested, 3.5% active; Potency, µM (top dose mostly 53.6 µM), for inactives: at the highest dose activity, negative = inhibition, actives largely listed as inhibitors; Drosophila S2 Gal4-VP16 UAS-luciferase, luminescence, 20 h;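 also: Gal4-VP16 expression switched on by copper sulfate through the metallothionein promoter; potency is read from the fitted curve at half-maximal effect; % is scaled to controls: 0 for no effect and ±100 for the full control effect; nearly all actives have a fitted effect of over 50% in size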
An asterisk follows results filed as active. Unless noted, calls follow the shape of the dose curve; as a rule, active = well fitted curve in the direction sought with a large enough effect; inconclusive = small, poorly fitted or top-dose-only effect, or another doubt; inactive = no such curve, though single readings can be large; an effect the other way counts as inactive or inconclusive.

CNC(=S)N/N=C/c1cc(C)ccc1C was read as RORg inh 2.2µM*, Giardia kill -18, ERG Ets-DNA blk 2%, a7 integrin act inconclusive and VP16 counter 5µM*.
For CCOC(=S)SCc1cn2ccc(C)cc2n1 the results were RORg inh 14µM*, Giardia kill -7, ERG Ets-DNA blk 3%, a7 integrin act -31% and VP16 counter inconclusive.
For O=C(CC(c1ccco1)S(=O)(=O)c1ccccc1)c1ccc(F)cc1 (stereo not drawn) the results were RORg inh 2.5µM*, Giardia kill 0, ERG Ets-DNA blk 4%, a7 integrin act -16% and VP16 counter 11µM*.
For COc1ccc(-n2c(-c3cccc(OC)c3)nc(=S)c3c2CCCC3)cc1 the results were RORg inh 10µM*, Giardia kill 24, a7 integrin act -19% and VP16 counter inconclusive.
`O=C1NC[C@H](CC2CCCCC2)N(CC2CCCCC2)C1=O` gave Giardia kill 6, ERG Ets-DNA blk -9% and a7 integrin act -18%.
For CCCCCn1c(=O)c2ccccc2n2c(=S)[nH]nc12 the results were RORg inh 7.1µM*, Giardia kill -15, ERG Ets-DNA blk -7%, a7 integrin act -4% and VP16 counter inconclusive.
For CCn1c(-c2ccc3[nH]c(C)c(C)c3c2)n[nH]c1=S the results were RORg inh 11µM*, Giardia kill -18, a7 integrin act 17% and VP16 counter 13µM*.
O=C(Cc1ccc([N+](=O)[O-])cc1)Oc1ccccc1 was read as Giardia kill -8, ERG Ets-DNA blk -4% and a7 integrin act inconclusive.
`C=CCN1CN(CCc2ccccc2)CNC1=S` gave RORg inh 1.6µM*, Giardia kill 1, ERG Ets-DNA blk -5%, a7 integrin act -7% and VP16 counter 16µM*.
Screening CC1(C)CC(C)(c2ccc(O)cc2O)N(c2cccc(Cl)c2)C(=S)N1 (stereo not drawn) returned RORg inh inconclusive, Giardia kill 19, ERG Ets-DNA blk -5%, a7 integrin act -1% and VP16 counter -8%.
CC1(C)CC(=O)c2sc(NC(=O)CCS(=O)(=O)c3ccccc3)nc2C1 was read as RORg inh inconclusive, Giardia kill 1, ERG Ets-DNA blk 3%, a7 integrin act -68% and VP16 counter 5.6µM*.
COc1cccc(NC(=S)N/N=C2\CC(C)(C)Oc3ccc(O)cc32)c1 was read as RORg inh 7.1µM*, Giardia kill -15, ERG Ets-DNA blk 5%, a7 integrin act 31% and VP16 counter 4.5µM*.
For CCC1=C[C@@H]2CN(C1)Cc1c([nH]c3ccccc13)[C@@](C(=O)OC)(c1cc3c(cc1OC)N(C)[C@H]1[C@@](O)(C(=O)OC)[C@H](OC(C)=O)[C@]4(CC)C=CCN5CC[C@]31[C@@H]54)C2 the results were RORg inh 24% and VP16 counter -15%.
O=C(CCCn1cnc([N+](=O)[O-])n1)Nc1cc(Cl)ccc1O was read as RORg inh -12%, Giardia kill -5, ERG Ets-DNA blk -4%, a7 integrin act 15% and VP16 counter -9%.
For O=C(CSc1nc(-c2ccccc2)nc2c1Cc1ccccc1O2)N1CCCCC1 the results were ERG Ets-DNA blk -1%.
For COc1cc(O)c(C(CC(=O)N2CCCC(C)C2)c2cc(OC)c(OC)c(OC)c2)c(OC)c1 (stereo not drawn) the results were RORg inh -16%, Giardia kill -8, ERG Ets-DNA blk 2%, a7 integrin act 21% and VP16 counter 5%.
COc1cc(/C=N/n2cnnc2)ccc1OC(=O)c1cccnc1 was read as RORg inh inconclusive, Giardia kill -8, ERG Ets-DNA blk -4%, a7 integrin act 10% and VP16 counter 11µM*.
For N#Cc1ccc(/C=C/C(=O)c2cccnc2)cc1 the results were RORg inh 7.9µM*, Giardia kill -1, ERG Ets-DNA blk 12%, a7 integrin act -71% and VP16 counter inconclusive.
`Cc1ccccc1NC(=O)C(=Cc1ccc(C(=O)O)cc1)C(=O)Nc1ccccc1C` gave RORg inh 7.9µM*, Giardia kill -6, ERG Ets-DNA blk -5%, a7 integrin act -23% and VP16 counter inconclusive.
